Laboratory results published in the supplement of paper PMC8371130.
Structures can show the parent of a compound that is named as a salt.

Test system: HL-1
Experiment: relative cell viability (CellTiter-Glo) vs DMSO control (% of DMSO control); higher = more viable cells
Method in brief: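 Compounds at 40, 200, 1000 or 5000 nM in 0.01% DMSO were added to HL-1 mouse atrial cardiomyocytes plated at 1000 cells per well in 384-well plates. The next day, cells were exposed to 1% O2 for 48 h and then reoxygenated for 24 h, or left in normoxia for the same time. Viability was read with CellTiter-Glo luminescence and normalised to vehicle-treated controls.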

[1] = oxygen condition: hypoxia 48 h (1% O2) + reoxygenation 24 h, 40 nM
[2] = oxygen condition: hypoxia 48 h (1% O2) + reoxygenation 24 h, 200 nM
[3] = oxygen condition: hypoxia 48 h (1% O2) + reoxygenation 24 h, 1000 nM
[4] = oxygen condition: hypoxia 48 h (1% O2) + reoxygenation 24 h, 5000 nM
[5] = oxygen condition: normoxia 72 h, 40 nM
[6] = oxygen condition: normoxia 72 h, 200 nM
[7] = oxygen condition: normoxia 72 h, 1000 nM
[8] = oxygen condition: normoxia 72 h, 5000 nM

Row | Compound | relative cell viability [1] | relative cell viability [2] | relative cell viability [3] | relative cell viability [4] | relative cell viability [5] | relative cell viability [6] | relative cell viability [7] | relative cell viability [8]
1 | Cn1c(=O)c2c(ncn2CC2OCCO2)n(C)c1=O [Doxofylline] | 101 | 111 | 122 | 113 | 108 | 111 | 113 | 122
2 | CC(=O)[C@H]1CC[C@H]2[C@@H]3C=CC4=CC(=O)CC[C@@]4(C)[C@@H]3CC[C@]12C [Dydrogesterone] | 97.1 | 99 | 106 | 105 | 100 | 98.8 | 96.7 | 105
3 | CCOC(=O)C1=C(C)NC(C)=C(C(=O)OCC)C1c1ccccc1/C=C/C(=O)OC(C)(C)C [Lacidipine] | 109 | 102 | 100 | 102 | 106 | 104 | 106 | 106
4 | CCN(CC)CCNC(C(=O)OCCC(C)C)c1ccccc1 (stereo not given) [Camylofin Chlorhydrate] | 108 | 103 | 106 | 109 | 101 | 100 | 103 | 110
5 | N[C@H](Cc1ccccc1)C(=O)O [D-Phenylalanine] | 103 | 99.4 | 109 | 111 | 92 | 101 | 108 | 116
6 | O=C(Nc1c(Cl)cncc1Cl)c1ccc(OC(F)F)c(OCC2CC2)c1 [Roflumilast] | 101 | 82.1 | 92.9 | 99 | 90.6 | 84.6 | 93.7 | 93.6
7 | OCCN(CCO)c1nc(N2CCCCC2)c2nc(N(CCO)CCO)nc(N3CCCCC3)c2n1 [Dipyridamole] | 102 | 107 | 93.7 | 108 | 108 | 98.7 | 98 | 113
8 | COC(=O)C1=C(C)NC(C)=C(C(=O)OC)C1c1ccccc1[N+](=O)[O-] [Nifedipine] | 96.4 | 77.6 | 85.4 | 63.7 | 105 | 80.7 | 75.6 | 59
9 | CC1(C)O[C@@H]2[C@@H](CO[C@@]3(COS(N)(=O)=O)OC(C)(C)O[C@@H]23)O1 [Topiramate] | 97.3 | 91.8 | 108 | 100 | 104 | 107 | 98 | 98.8
10 | C#CCC(Cc1cnc2nc(N)nc(N)c2n1)c1ccc(C(=O)N[C@@H](CCC(=O)O)C(=O)O)cc1 (stereo not given in full) [Pralatrexate] | 38.6 | 43 | 37.3 | 38.9 | 44.3 | 42.7 | 46.2 | 41.8
11 | CCOc1ccc2nc(S(N)(=O)=O)sc2c1 [Ethoxzolamide] | 100 | 101 | 96.7 | 105 | 102 | 98.8 | 102 | 108
12 | COc1ccc(CN2CCN(C(c3ccc(F)cc3)c3ccc(F)cc3)CC2)c(OC)c1OC [Lomerizine HCl] | 96.9 | 105 | 108 | 106 | 68.3 | 102 | 106 | 108
13 | CC(C)OC(=O)C(C)(C)Oc1ccc(C(=O)c2ccc(Cl)cc2)cc1 [Fenofibrate] | 103 | 105 | 108 | 110 | 103 | 97.9 | 97.5 | 112
14 | CC12CC3CC(C)(C1)CC(N)(C3)C2 [Memantine HCl] | 105 | 105 | 101 | 106 | 94.5 | 101 | 108 | 93.4
15 | C=CC[N+]1([C@H]2C[C@H]3[C@@H]4CC[C@H]5C[C@H](O)[C@@H](N6CCOCC6)C[C@]5(C)[C@H]4CC[C@]3(C)[C@H]2OC(C)=O)CCCC1 [Rocuronium bromide] | 104 | 105 | 116 | 110 | 104 | 104 | 104 | 107
16 | O=C1c2cccc3c2[C@H](CCC3)CN1[C@@H]1CN2CCC1CC2 [Palonosetron HCl] | 103 | 109 | 112 | 97 | 101 | 103 | 86.6 | 104
17 | CN1CCCC(n2nc(Cc3ccc(Cl)cc3)c3ccccc3c2=O)CC1 (stereo not given) [Azelastine hydrochloride] | 96.2 | 98.2 | 101 | 85.4 | 97.9 | 102 | 96.4 | 84.2
18 | CC(=O)O[C@H]1C(=O)[C@@]2(C)[C@H]([C@H](OC(=O)c3ccccc3)[C@]3(O)C[C@H](OC(=O)[C@H](O)[C@@H](NC(=O)c4ccccc4)c4ccccc4)C(C)=C1C3(C)C)[C@]1(OC(C)=O)CO[C@@H]1C[C@@H]2O [Paclitaxel] | 42.4 | 42.8 | 39.9 | 30.5 | 52.3 | 52.2 | 33.2 | 22.2
19 | Cc1ccc(NC(=O)c2ccc(CN3CCN(C)CC3)cc2)cc1Nc1nccc(-c2cccnc2)n1 [Imatinib] | 101 | 101 | 110 | 107 | 105 | 100 | 98.6 | 111
20 | O=C(CCCN1CCN(c2ccccn2)CC1)c1ccc(F)cc1 [Azaperone] | 107 | 104 | 102 | 103 | 102 | 107 | 110 | 111

Row | Compound | relative cell viability [1] | relative cell viability [2] | relative cell viability [3] | relative cell viability [4] | relative cell viability [5] | relative cell viability [6] | relative cell viability [7] | relative cell viability [8]
21 | Cn1ccnc1S [Methimazole] | 102 | 99.9 | 105 | 98.1 | 107 | 100 | 95.4 | 95.9
22 | Nc1ccn([C@@H]2O[C@H](CO)[C@@H](O)C2(F)F)c(=O)n1 [Gemcitabine] | 3.81 | 3.59 | 4.33 | 3.65 | 3.56 | 3.5 | 3.75 | 3.7
23 | CCC(CC)[C@H](NC(C)=O)[C@@H]1[C@H](O)[C@@H](C(=O)O)C[C@H]1NC(=N)N [Peramivir Trihydrate] | 101 | 99.2 | 107 | 111 | 112 | 109 | 103 | 116
24 | CC(=O)Oc1ccccc1C(=O)O [Aspirin] | 94 | 101 | 90.7 | 110 | 95.4 | 105 | 93.6 | 122
25 | Cc1ccc(C(=O)Nc2ccc(CN3CCN(C)CC3)c(C(F)(F)F)c2)cc1C#Cc1cnc2cccnn12 [Ponatinib] | 105 | 108 | 113 | 107 | 103 | 103 | 105 | 106
26 | CCN(CC)CCOC(=O)C(c1ccccc1)c1ccccc1 [Adiphenine HCl] | 99.1 | 94.2 | 102 | 108 | 101 | 97.4 | 101 | 110
27 | CN(C)CCC(c1ccccc1)c1ccccn1 (stereo not given) [Pheniramine Maleate] | 102 | 103 | 104 | 117 | 105 | 101 | 104 | 113
28 | CNCC[C@@H](Oc1ccccc1C)c1ccccc1 [Atomoxetine HCl] | 102 | 104 | 108 | 108 | 100 | 102 | 103 | 119
29 | COc1ccc(C2C(=O)c3ccccc3C2=O)cc1 [Anisindione] | 99.6 | 102 | 105 | 118 | 102 | 78.2 | 114 | 120
30 | COc1cc(Nc2c(C#N)cnc3cc(OCCCN4CCN(C)CC4)c(OC)cc23)c(Cl)cc1Cl [Bosutinib] | 103 | 104 | 107 | 121 | 110 | 125 | 107 | 116
31 | Cc1onc(-c2ccccc2)c1C(=O)N[C@@H]1C(=O)N2[C@@H]1SC(C)(C)[C@@H]2C(=O)O [Oxacillin sodium monohydrate] | 104 | 107 | 96.5 | 110 | 103 | 101 | 110 | 109
32 | COc1cc2nc(N(C)CCCNC(=O)C3CCCO3)nc(N)c2cc1OC (stereo not given) [Alfuzosin hydrochloride] | 103 | 106 | 99.9 | 106 | 103 | 107 | 114 | 112
33 | CC(=O)OCC(=O)[C@@]1(O)CC[C@H]2[C@@H]3CCC4=CC(=O)CC[C@]4(C)[C@H]3C(=O)C[C@@]21C [Cortisone acetate] | 99.7 | 98.2 | 98.1 | 108 | 94.7 | 94.2 | 93.2 | 103
34 | C[C@@H]1CCN(C(=O)CC#N)C[C@@H]1N(C)c1ncnc2[nH]ccc12 [Tofacitinib citrate] | 97 | 104 | 100 | 107 | 106 | 102 | 98.7 | 103
35 | CCOc1cc(N)c(Cl)cc1C(=O)NCC1CN(Cc2ccc(F)cc2)CCO1 (stereo not given) [Mosapride citrate] | 105 | 106 | 104 | 104 | 104 | 109 | 103 | 109
36 | COc1ccc(CN(CCN(C)C)c2ccccn2)cc1 [Pyrilamine Maleate] | 102 | 99.1 | 101 | 112 | 99.5 | 106 | 99.9 | 124
37 | CCCCCCCN(CC)CCCC(O)c1ccc(NS(C)(=O)=O)cc1 (stereo not given) [Ibutilide fumarate] | 103 | 95.7 | 98.8 | 92.9 | 98.3 | 97.9 | 97.3 | 97.6
38 | COc1ccc([C@@H]2Sc3ccccc3N(CCN(C)C)C(=O)[C@@H]2OC(C)=O)cc1 [Diltiazem HCl] | 104 | 105 | 106 | 114 | 105 | 108 | 109 | 113
39 | OC[C@@H](O)[C@@H](O)[C@H](O)[C@@H](O)CO [Sorbitol] | 93 | 101 | 98 | 101 | 100 | 106 | 97.9 | 97.5
40 | O=C1c2c(O)ccc(O)c2C(=O)c2c(NCCNCCO)ccc(NCCNCCO)c21 [Mitoxantrone Hydrochloride] | 4.78 | 4.55 | 5.93 | 3.1 | 4.75 | 4.41 | 3.59 | 3.38
